# eIF4E 4G PPI = eIF4E/eIF4G interaction inhibition in translation initiation | P63073+Q04637 | TR-FRET eIF4E-eIF4GI(517-606) binding, 2 h | inhibition, % at 21.7 µM | hit rate 0.37% among 220,000;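 note: 0% = full FRET control wells and 100% = background wells lacking eIF4GI fragment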
# Bim-Mcl-1 = disrupts Bim peptide binding to human Mcl-1; Q07820; hit rate 0.1% among 190,000; Bead-based flow cytometry, Bim peptide-Mcl-1 binding; inhibition, % at 10 µM; in the data active = inhibition above about 40%;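 note: 0% = no compound tracer wells and 100% = peptide blocker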
# Target sequence (Q07820 whole entry, looked up): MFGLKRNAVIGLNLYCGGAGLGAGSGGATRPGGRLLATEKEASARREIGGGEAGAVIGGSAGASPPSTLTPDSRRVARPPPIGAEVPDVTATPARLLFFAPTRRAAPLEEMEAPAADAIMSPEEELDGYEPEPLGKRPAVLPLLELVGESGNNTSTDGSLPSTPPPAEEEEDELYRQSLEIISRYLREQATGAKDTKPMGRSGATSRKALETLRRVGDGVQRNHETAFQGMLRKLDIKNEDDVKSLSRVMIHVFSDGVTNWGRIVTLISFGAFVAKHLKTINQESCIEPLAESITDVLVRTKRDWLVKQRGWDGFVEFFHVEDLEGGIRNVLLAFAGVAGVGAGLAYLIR
# Mcl1-Noxa inh = Mcl-1/Noxa interaction inhibition; TR-FRET Mcl-1/Noxa peptide binding, 2 h; inhibition, % at 21.7 µM; hit rate 1.5% among 220,000; AID 1022;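 active = compounds that cut the protein-peptide binding signal by more than 50% relative to plate controls in a single-dose test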;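 note: His-tagged Mcl-1 with rhodamine Noxa BH3 peptide and terbium anti-His antibody; 0% = Mcl-1 plus Noxa peptide wells and 100% = peptide-only wells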
# NCF1 inh = p47phox (human) inhibition; P14598; hit rate 0.53% among 220,000; p47phox/p22phox peptide binding, fluorescence polarization, 2 h; inhibition, % at 24.7 µM;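 note: 0% = p47phox with labelled peptide and 100% = labelled peptide alone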
# 14-3-3 Bad PPI = disrupts binding of bovine 14-3-3 zeta to phospho-Bad peptide; inhibition, % at 21.7 µM; TR-FRET 14-3-3zeta/Dy647-pBad peptide displacement, 1 h; P63103; AID 781; hit rate 0.71% among 220,000;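 active = inhibition above about 70%, limit read from the data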;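 note: 0% = full 14-3-3 plus peptide FRET controls and 100% = background without 14-3-3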
# Target sequence (P63103 whole entry, looked up): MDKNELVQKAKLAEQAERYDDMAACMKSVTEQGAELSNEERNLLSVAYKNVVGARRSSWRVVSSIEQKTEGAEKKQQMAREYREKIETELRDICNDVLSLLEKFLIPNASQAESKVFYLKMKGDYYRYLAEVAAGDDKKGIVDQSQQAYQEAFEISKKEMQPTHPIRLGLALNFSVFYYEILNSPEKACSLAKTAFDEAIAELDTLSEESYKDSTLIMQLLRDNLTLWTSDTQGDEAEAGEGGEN
# Mcl1 Bid PPI = Mcl-1/Bid interaction inhibition. Q07820. TR-FRET Mcl-1/Bid-Dy647 peptide binding, 1536-well. inhibition, % at 21.7 µM. hit rate 0.97% among 220,000;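 active = compounds that cut the binding signal by more than half at the single screening dose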;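 note: His-tagged Mcl-1 with europium anti-His antibody binding Bid BH3 peptide; 0% = Mcl-1 plus peptide wells and 100% = peptide-only wells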
# Starred values were filed as active, the others as inactive; . = no result given; [ ] = another dose, or the depositor's remark. An excerpt weighted towards active compounds, which were near 3.3% of everything screened.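 Rule for the calls, unless noted: active = inhibition above about 30% (limit read from the data); inactive = the rest.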
SMILES,eIF4E 4G PPI,Bim-Mcl-1,Mcl1-Noxa inh,NCF1 inh,14-3-3 Bad PPI,Mcl1 Bid PPI
O=C(COC(=O)c1cncc(Br)c1)NCc1ccc(F)cc1,2.1,0.0,7.4,-9.9,-2.4,-24.5
O=C1c2ccc3c4c(ccc(c24)C(=O)N1CCCCO)C(=O)N(CCCCO)C3=O,7.2,0.0,25.6,61.8*,95.7*,8.1
O=C(C(=O)N1CCN(c2cccc(Cl)c2)CC1)c1c[nH]c2ccccc12,-1.3,0.0,15.6,-5.2,-12.5,-11.6
CN(C)c1nc2ccccc2c(N)c1-c1ccccc1,-5.4,2.0,27.5,-6.8,77.0*,39.2
CC(=O)Nc1ccc(S(=O)(=O)NC2(C(F)(F)F)C(=O)Nc3c2c(=O)[nH]c(=O)n3Cc2cccnc2)cc1 (centres undefined),1.0,-2.0,56.4*,7.9,0.8,-78.5
N#Cc1c(Nc2cccc(F)c2)sc2c(O)cc(=O)[nH]c12,3.3,3.0,54.3*,-44.4,-0.1,-135.7
COc1ccc(C(=O)/C=C/C(=O)N(Cc2ccccc2)C(C(=O)NC2CCCCC2)c2ccncc2)c(O)c1 (centres undefined),15.6,0.0,16.3,-7.2,-10.3,-22.1
COc1ccc(CCN2C(=O)CC(N3CCN(C/C=C/c4ccccc4)CC3)C2=O)cc1OC (centres undefined),-6.9,.,20.8,-0.7,6.4,11.1
C=CCN1C(=O)/C(=C/c2ccsc2)SC1=S,3.8,64.0*,17.4,14.1,-8.1,1.2
CCCCCC(=O)NC(=S)Nc1ccc2oc(=O)ccc2c1,-1.9,-5.0,56.3*,-2.1,-2.3,-15.3
O=C(NCC1CCCO1)C(c1ccc(N2CCOCC2)cc1)N(C(=O)Cn1nnc2ccccc21)c1ccccc1F (centres undefined),0.2,1.0,16.1,-0.6,-11.9,-29.3
O=C(CSc1nc2[nH]ncc2c(=O)[nH]1)NCc1ccc(F)cc1,3.6,-6.0,3.4,-9.4,-6.3,-35.8
COc1cccc(-n2nnc3c(=O)n(CC(=O)Nc4cc(C)on4)cnc32)c1,-3.2,0.0,-6.8,4.8,-16.4,-25.0
CC(=O)C(Cc1ccccc1)NC(=O)CN1CCN(Cc2ccccc2)CC1 (centres undefined),0.1,-3.0,10.7,-3.9,-3.6,-52.3
O=C(CCl)Nc1cc2[nH]c(=O)[nH]c2cc1Br,2.1,3.0,50.6*,3.0,-4.2,-16.9
O=C(N/N=C/c1cccn1-c1ccc([N+](=O)[O-])cc1)c1cccnc1,-1.0,.,25.0,-9.7,-2.0,-5.6
C#CCOCCOCCOCCNc1nc(N2CCN(C(=O)[C@H](CCCCN)n3cc([C@@H](N)CO)nn3)CC2)nc(N2CCN(C(=O)[C@H](Cc3cc4ccccc4[nH]3)n3cc([C@@H](N)CO)nn3)CC2)n1,-7.8,.,15.2,38.9*,-0.2,-36.4
CC(C)Oc1ccc(C(=O)Nc2ccc(N3CCCC3)cc2)cc1,8.5,-6.0,50.5,34.4*,13.3,-13.2
Cc1ccc(N(CC(=O)NCCSc2ccccn2)S(C)(=O)=O)cc1,-7.0,-1.0,10.0,-15.0,7.8,-27.9
CN1C(=O)C(N=Nc2ccccc2C(=O)O)N(C)C1=S (centres undefined),-2.4,-1.0,39.0,-21.6,-19.3,53.0*
COc1ccc(C2=NN(C(=O)CCCC(=O)O)C(c3cn(-c4ccccc4)nc3-c3ccccc3)C2)cc1 (centres undefined),-4.6,.,-13.3,-35.5,6.2,0.2
CCN(CC)S(=O)(=O)c1ccc(NC(=O)c2cc(C(=O)OC)cc([N+](=O)[O-])c2)cc1,33.4*,-4.0,14.2,-5.7,10.8,-10.8
CC(=O)Nc1ccc(NC(=O)C2CC(=O)N(c3ccccc3Cl)C2)cc1 (centres undefined),-1.4,0.0,2.5,5.6,5.9,-19.1
C=C(C)C(=O)Nc1cccc(C2=NOC3(C2)C[C@@H](C(N)=O)N(C(=O)/C=C/C=C/C)C3)c1 (some centres undefined),6.6,.,97.2*,1.6,38.0,-54.8
Cc1ccc(S(=O)(=O)NCC2CCC(C(=O)NCCCN3CCOCC3)CC2)cc1 (centres undefined),2.9,1.0,-2.4,-1.0,6.2,-33.3
SMILES,eIF4E 4G PPI,Bim-Mcl-1,Mcl1-Noxa inh,NCF1 inh,14-3-3 Bad PPI,Mcl1 Bid PPI
CCOC(=O)c1nnn(-c2nonc2N)c1-c1ccc(F)cc1,-5.7,-29.0,12.2,-5.3,0.7,3.4
CCC(C)NCCCOc1c(C)cc(C)cc1Br (centres undefined),0.3,0.0,118.9*,-5.5,4.5,26.0
O=C(O)CCN1C(=O)/C(=C/c2cn(-c3ccccc3)nc2-c2cccs2)SC1=S,30.4*,-2.0,88.0*,-95.0,75.6*,83.6*
Cn1cc(Cl)c(/C=C(\C#N)S(=O)(=O)c2ccccc2)n1,-3.5,.,9.9,-16.1,-9.3,-13.0
C=CC(C)n1c(Br)nc2c1c(=O)[nH]c(=O)n2C (centres undefined),13.1,0.0,-17.1,-5.3,-0.8,-24.0
Cc1ccc([N+](=O)[O-])cc1NC(=O)Cc1cccs1,37.0*,0.0,55.6*,-4.7,56.0,-21.5
O=C(Nc1ccc(F)cc1F)c1cc(=O)n(-c2ccccc2)c(=O)[nH]1,-3.3,1.0,7.1,-3.0,-1.8,6.0
O=C(NCCc1ccccc1)c1ccc2nc(-c3ccco3)c(-c3ccco3)nc2c1,18.3,8.0,103.0*,-14.2,17.9,55.8*
CN1CCN(c2ccc(Cl)cc2NC(=O)c2ccc(S(=O)(=O)N3CCCCCC3)cc2)CC1,-10.5,0.0,74.3*,-4.8,25.3,-44.7
O=C(O)c1cccc(S(=O)(=O)N2CCSCC2)c1,-2.6,-9.0,-3.0,-5.1,76.9*,15.6
O=C(c1ccccc1)c1ccc2nc(-c3ccco3)c(-c3ccco3)nc2c1,24.4,18.0,99.1*,-8.1,15.2,17.3
O=C(NCc1ccco1)C(=O)NCC(c1ccco1)N1CCOCC1 (centres undefined),-8.2,0.0,7.6,-4.2,-11.9,-12.8
O=C(OCc1cc(=O)n2c(n1)sc1ccccc12)c1ccc(O)cc1O,33.0*,0.0,41.2,-149.3,15.8,-15.2
CCCCOc1ccc(/C=C/C(=O)NC2=Nc3ccccc3NC(C)=C2C(=O)OCC)cc1OC,-3.0,-1.0,5.7,-58.0,-18.1,-12.7
CCCN(CCC)CCOc1cc(C)ccc1C(C)C,8.7,-5.0,40.5,0.8,56.2,50.0
COc1ccc(CN2CCCC(C(=O)N3CCCC3)C2)cc1 (centres undefined),-3.4,-3.0,-16.5,-1.7,44.9,50.0
CCN(CC)C(=O)N1CCN(C)CC1,2.2,-1.0,-34.3,4.5,-0.6,58.9*
NS(=O)(=O)c1ccc(NC(=O)COc2ccc(C(=O)c3ccc(F)cc3)cc2)cc1,-3.6,.,-107.5,-56.7,1.6,-54.3
